Source: PubChem BioAssay AID1671202 (University of Kansas High Throughput Screening Laboratory, 2021)
Several values for one entry are separate records, joined by “and”; a condition that tells them apart may be missing. Equal entries are not always repeated. Screen size: about 190,000 compounds; about 6,900 (3.6%) were called active. Cut-off read from the data, not from the text of the source: active = inhibition above about 50%; inactive = the rest. What follows is part of a selection rich in actives, with near analogues and random picks from the rest. Some compounds were tested as several samples or in several runs, with calls that do not always agree.

target: Huntingtin (Homo sapiens) (UniProt P42858); assay: mutant huntingtin-calmodulin interaction inhibitors – biochemical, AlphaScreen, primary screen (AID 1671202); details: AlphaScreen His-mHTT/GST-CaM binding, luminescence; at 15 µM, stronger effect = higher value;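 for inhibition: 0% = both proteins with DMSO and 100% = one protein alone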
Sequence (P42858 whole entry, looked up, stated change not applied): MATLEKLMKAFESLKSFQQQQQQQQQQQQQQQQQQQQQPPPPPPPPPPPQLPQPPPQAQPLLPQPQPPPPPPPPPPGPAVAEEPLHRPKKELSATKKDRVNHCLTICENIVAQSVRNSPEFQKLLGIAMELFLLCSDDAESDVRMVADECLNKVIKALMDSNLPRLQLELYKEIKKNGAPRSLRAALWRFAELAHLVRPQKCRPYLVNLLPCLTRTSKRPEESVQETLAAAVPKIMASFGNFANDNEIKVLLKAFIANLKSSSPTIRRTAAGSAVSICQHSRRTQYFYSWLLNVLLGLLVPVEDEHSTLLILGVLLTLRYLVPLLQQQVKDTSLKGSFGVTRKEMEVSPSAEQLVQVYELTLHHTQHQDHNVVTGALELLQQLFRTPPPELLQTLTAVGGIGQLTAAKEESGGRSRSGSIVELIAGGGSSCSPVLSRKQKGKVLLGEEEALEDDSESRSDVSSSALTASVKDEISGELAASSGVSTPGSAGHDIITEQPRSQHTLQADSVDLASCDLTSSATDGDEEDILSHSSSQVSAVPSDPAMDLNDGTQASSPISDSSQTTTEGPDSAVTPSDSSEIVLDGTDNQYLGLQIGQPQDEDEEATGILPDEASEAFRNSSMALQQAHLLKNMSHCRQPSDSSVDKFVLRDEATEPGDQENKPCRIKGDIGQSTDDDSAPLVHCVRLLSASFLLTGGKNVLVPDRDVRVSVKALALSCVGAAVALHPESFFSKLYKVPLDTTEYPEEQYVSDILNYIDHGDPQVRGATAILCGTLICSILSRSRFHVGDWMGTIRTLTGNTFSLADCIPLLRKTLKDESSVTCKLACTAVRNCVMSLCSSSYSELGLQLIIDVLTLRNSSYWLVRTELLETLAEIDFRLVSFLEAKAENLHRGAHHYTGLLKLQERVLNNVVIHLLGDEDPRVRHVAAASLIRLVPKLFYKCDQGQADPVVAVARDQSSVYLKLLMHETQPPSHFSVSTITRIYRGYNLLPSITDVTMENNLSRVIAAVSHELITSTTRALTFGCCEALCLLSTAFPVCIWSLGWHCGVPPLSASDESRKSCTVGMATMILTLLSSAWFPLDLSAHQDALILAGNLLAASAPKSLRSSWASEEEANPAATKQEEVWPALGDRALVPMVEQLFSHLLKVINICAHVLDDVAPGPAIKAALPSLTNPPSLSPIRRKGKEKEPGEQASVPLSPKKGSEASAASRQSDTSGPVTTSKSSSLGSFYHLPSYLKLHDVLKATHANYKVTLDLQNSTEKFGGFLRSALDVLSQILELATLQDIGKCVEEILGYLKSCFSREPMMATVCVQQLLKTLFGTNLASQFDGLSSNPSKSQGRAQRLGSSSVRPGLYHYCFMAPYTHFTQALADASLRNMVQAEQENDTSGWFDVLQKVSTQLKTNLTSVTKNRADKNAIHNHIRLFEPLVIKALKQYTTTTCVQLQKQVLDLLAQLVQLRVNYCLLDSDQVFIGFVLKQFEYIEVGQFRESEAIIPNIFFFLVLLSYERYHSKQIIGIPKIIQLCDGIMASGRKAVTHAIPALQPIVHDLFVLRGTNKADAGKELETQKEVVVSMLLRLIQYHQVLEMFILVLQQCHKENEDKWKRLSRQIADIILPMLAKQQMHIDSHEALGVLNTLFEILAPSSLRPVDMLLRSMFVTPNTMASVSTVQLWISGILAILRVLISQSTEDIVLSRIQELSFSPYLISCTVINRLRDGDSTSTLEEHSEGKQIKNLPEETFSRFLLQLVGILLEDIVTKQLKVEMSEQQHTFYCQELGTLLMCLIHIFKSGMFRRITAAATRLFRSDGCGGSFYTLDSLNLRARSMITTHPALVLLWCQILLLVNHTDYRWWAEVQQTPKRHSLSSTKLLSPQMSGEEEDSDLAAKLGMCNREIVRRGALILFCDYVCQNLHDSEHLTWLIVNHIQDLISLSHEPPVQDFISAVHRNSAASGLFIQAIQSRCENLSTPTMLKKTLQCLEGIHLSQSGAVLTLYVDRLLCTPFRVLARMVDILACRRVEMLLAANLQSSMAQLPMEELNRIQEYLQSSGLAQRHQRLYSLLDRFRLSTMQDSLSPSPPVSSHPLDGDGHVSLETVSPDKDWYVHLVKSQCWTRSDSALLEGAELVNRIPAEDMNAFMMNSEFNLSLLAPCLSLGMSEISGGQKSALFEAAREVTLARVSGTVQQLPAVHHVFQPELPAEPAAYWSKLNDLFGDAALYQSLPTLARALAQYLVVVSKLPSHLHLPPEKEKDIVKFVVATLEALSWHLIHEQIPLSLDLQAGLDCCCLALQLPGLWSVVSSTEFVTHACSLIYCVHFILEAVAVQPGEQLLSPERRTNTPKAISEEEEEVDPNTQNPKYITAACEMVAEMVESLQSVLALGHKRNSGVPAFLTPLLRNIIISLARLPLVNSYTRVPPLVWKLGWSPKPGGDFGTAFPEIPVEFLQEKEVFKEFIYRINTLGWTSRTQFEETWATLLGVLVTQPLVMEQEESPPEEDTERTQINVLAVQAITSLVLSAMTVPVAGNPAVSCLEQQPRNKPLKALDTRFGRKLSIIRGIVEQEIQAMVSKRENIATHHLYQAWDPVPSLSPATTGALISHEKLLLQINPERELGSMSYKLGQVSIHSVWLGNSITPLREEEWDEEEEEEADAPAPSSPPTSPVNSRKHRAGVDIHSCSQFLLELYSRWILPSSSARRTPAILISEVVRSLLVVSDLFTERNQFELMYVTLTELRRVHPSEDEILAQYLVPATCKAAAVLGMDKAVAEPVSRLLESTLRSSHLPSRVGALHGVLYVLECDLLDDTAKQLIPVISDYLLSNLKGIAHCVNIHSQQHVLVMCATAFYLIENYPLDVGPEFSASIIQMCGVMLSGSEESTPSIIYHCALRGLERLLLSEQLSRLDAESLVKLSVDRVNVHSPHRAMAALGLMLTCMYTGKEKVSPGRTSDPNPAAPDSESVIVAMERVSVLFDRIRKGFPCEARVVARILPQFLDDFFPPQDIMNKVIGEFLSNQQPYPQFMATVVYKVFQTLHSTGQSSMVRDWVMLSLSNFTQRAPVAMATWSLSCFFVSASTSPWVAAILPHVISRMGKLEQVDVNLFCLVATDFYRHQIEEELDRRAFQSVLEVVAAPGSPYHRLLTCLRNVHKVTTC

Structure (SMILES) | inhibition
CC1(C)CC(=O)C(C(=N)CC2CC(=O)NC(=O)C2)=C(O)C1 | 3% (inactive)
COc1ccc(N2CC(C(=O)Nc3ccc(C(C)C)cc3)CC2=O)cc1 (stereo not drawn) | 0.1% (inactive)
Cc1cc(N2N=NC3C(=O)N(c4ccc(F)cc4)C(=O)C32)ccc1Br (stereo not drawn) | -11.3% (inactive)
O=C(Cc1ccc(F)cc1)N1CCc2[nH]cnc2C1c1ccccn1 (stereo not drawn) | 81.1% (active)
COc1ccc(-c2ccc3nc(N4CCC(C(N)=O)CC4)sc3n2)cc1 | 27% (inactive)
CC(C)(C)NC(=O)c1ccc2c(c1)CCN2C(=O)C1CC1 | -4.5% (inactive)
O=C(c1ncn[nH]1)N1CCN(Cc2ccccc2)CC1 | 90.3% (active)
Cc1n[nH]c(=O)nc1N/N=C/c1cccs1 | active
Cc1ccccc1CNC(=O)C1(C)CCCN(C(=O)c2cccc(Cl)c2)C1 (stereo not drawn) | 19.4% (inactive)
Cc1ccc(C(=O)NCC2CCCN(S(=O)(=O)c3ccc(F)cc3F)C2)cc1 (stereo not drawn) | -3.67% (inactive)
N#C/C(=C\c1cccn1-c1ccc([N+](=O)[O-])cc1)c1nn(CCO)c(N)c1C#N | -2.4% (inactive) and 4% (inactive)
O=C(NCc1ccccc1F)c1cc2n(n1)CCCC2 | -5.1% (inactive)
CCCCOc1ccc(NC(=O)N(Cc2ccccn2)Cc2ccco2)cc1 | -0.5% (inactive)
COc1ccc(O)c(C(=O)CC(=O)c2cccc(F)c2)c1 | 58.1% (active)
Cc1nc(-c2cccs2)c(CCC(=O)Nc2cccc3cccnc23)s1 | 8.1% (inactive)
O=C1NN=C(c2ccccc2)/C1=C/c1ccc(-c2ccc(Cl)cc2)o1 | 61% (active)
O=C(c1ccc2nc3ccc(Cl)cc3c(=O)n2c1)N1CCN(c2cccc(Cl)c2)CC1 | 6% (inactive)
O=C1c2ccccc2C(=O)c2c(NC(=O)c3c(F)cccc3F)cccc21 | 1% (inactive)
COc1ccccc1NC(=O)Cn1nnc(-c2ccccc2F)n1 | -2.8% (inactive)
CSc1ccc(C2C=C(c3cccs3)Nc3nnnn32)cc1 (stereo not drawn) | 2% (inactive)
Cc1ccc2occ(C3Nc4cc(C)c(C)cc4NC4=C3C(=O)CC(C)(C)C4)c(=O)c2c1 (stereo not drawn) | 19% (inactive)
COc1ccc(N2CC(c3nnc(NC(=O)Cc4ccc(C)cc4)o3)CC2=O)cc1 (stereo not drawn) | 2.93% (inactive)
COc1cccc(C2C3=C(Nc4c2c(=O)n(C)c(=O)n4C)c2ccccc2C3=O)c1OC (stereo not drawn) | 27% (inactive)
CCCCCCN1CCS(=O)(=O)N(Cc2ccc(C(F)(F)F)cc2)C(C(=O)OC)C1 (stereo not drawn) | -0.1% (inactive)

Structure (SMILES) | inhibition
CCCNc1cc(N2CCCC(CCC(=O)Nc3ccc4c(c3)OCCO4)C2)ncn1 (stereo not drawn) | 62.5% (active)
COc1ccccc1NC(=O)c1c(NCc2ccncc2)sc2c1CCCC2 | 65% (active)
CCc1onc(C)c1C1CCCN1C(=O)c1nn(C)cc1Cl (stereo not drawn) | -0.93% (inactive)
CCN1C(=O)CCc2cc(NC(=O)c3sccc3C)ccc21 | -2.8% (inactive)
COc1ccc(CN2CCc3nc(Nc4ccc5c(c4)OCCO5)ncc3C2)cc1 | 55.6% (active)
COc1ccc([C@H]2C[C@@H](n3cc(COC(=O)c4ccccc4)nn3)[C@H](O)CN2C(=O)c2cccs2)cc1 | 23.6% (inactive)
CCOc1ccccc1NC(=O)Nc1ccc2c(c1)CN(C(=O)c1ccco1)CC2 | 28.9% (inactive)
CC1CC(=O)N(c2ccc(NC3CCCC(C)C3C)c([N+](=O)[O-])c2)C1=O (stereo not drawn) | 51% (active)
C=C(C)CN(CC)Cc1cccc(OC)c1OC | -4.5% (inactive)
CCOCCCNC(=O)C1CCCN(c2nccc(C)n2)C1 (stereo not drawn) | -8.18% (inactive)
COc1ccccc1N1CCN(C(=O)c2cc(-c3ccc(Cl)c(Cl)c3)on2)CC1 | -3% (inactive)
COc1cc2c(cc1OC)C(COc1cc(C)cc(C)c1)N(C(=O)CC1CCCCC1)CC2 (stereo not drawn) | 32% (inactive)
COc1ccc(C2CC(O)(c3ccccc3)Oc3cc(C)cc(C)c32)cc1 (stereo not drawn) | 77.7% (active)
CCOc1cccc(-c2cc(C(=O)NCCN3CCOCC3)c3ccccc3n2)c1 | 11.4% (inactive)
CCOc1cc(/C=C2\C(=O)NN(c3ccccc3)C2=O)cc(Cl)c1OCC | 61% (active)
Cc1ccccc1N1CCN(C(=O)Cc2cn(C)c3ncccc23)CC1 | 10.1% (inactive)
CC(C)NC(=O)c1ccccc1NC(=O)c1ccc([N+](=O)[O-])cc1 | -2.9% (inactive)
COc1ccc(C2C(C(=O)Nc3ccc(Cl)cc3)=C(C)Nc3nnnn32)cc1 (stereo not drawn) | 23% (inactive)
C=CS(=O)(=O)N(Cc1nnn(Cc2ccccc2)c1Br)[C@H](C(=O)OC)C(C)C | -13.3% (inactive)
O=C(c1ccc(F)c(F)c1)N1CCN(c2nnc3ccccn23)CC1 | -6.3% (inactive)
CC(C)n1c(C2CCN(S(=O)(=O)Cc3ccc(F)cc3Cl)C2)nc2ccncc21 (stereo not drawn) | 9.49% (inactive)
CN1CCC(=O)N([C@H](CO)Cc2ccccc2)CC1 | -6.6% (inactive)
Cc1cc([N+](=O)[O-])nn1CCCC(=O)Nc1cc(Cl)ccc1O | 2% (inactive)
C=CCNC(=O)C(=O)NCc1ccccn1 | -1.5% (inactive)

Structure (SMILES) | inhibition
COc1cccc(CN2COc3ccc4c(c3C2)OC(=Cc2ccc(OC)c(OC)c2OC)C4=O)c1 | 35.7% (inactive)
COC(=O)c1ccccc1NC(=O)N1CCc2[nH]cnc2C1c1ccncc1 (stereo not drawn) | 7.22% (inactive)
COc1ccccc1C1=NN(C(=O)CN2CCC(C)CC2)C(c2ccc(C)cc2)C1 (stereo not drawn) | 12.9% (inactive)
O=C(c1cccc2[nH]cc(CN3CCCC3)c12)N1CCN(c2ccccc2)CC1 | 54.3% (active)
O=C(Nc1cccc(NC(=O)c2ccccc2Cl)c1)c1ccccc1Cl | 1% (inactive)
Cc1ccc(NC(=O)CC2COc3ccc(Cl)cc3NC2=O)cc1Cl (stereo not drawn) | 92.5% (active)
CC(C)=CC(=O)CC(C)(O)c1ccccc1 (stereo not drawn) | 1.5% (inactive)
O=C(Nc1ccc(N2CCN(c3ccccc3)C2=O)nc1)c1ccc(F)cc1 | 1.4% (inactive)
Clc1ccc(C2C=C(c3cccc(Br)c3)Nc3nnnn32)c(Cl)c1 (stereo not drawn) | -5% (inactive)
NS(=O)(=O)c1ccc(Nc2nc(-c3ccccc3)cs2)cc1 | 21% (inactive)
Cc1ccc(C)c(NC(=O)Cc2ccccc2)c1 | 0.9% (inactive)
Cc1ccc(NC(=O)CSC2=NC(C)(C)N=C2c2ccccc2)c(C)c1 | -6.5% (inactive)
O=C(Nc1cccc(Cl)c1)C1CCCN(c2nccnc2Oc2ccccc2)C1 (stereo not drawn) | -9.65% (inactive)
Nc1cc(C2CCN(C(=O)Nc3cc(Cl)cc(Cl)c3)CC2)no1 | 1.32% (inactive)
O=C(Nc1ccc(N2CCCCC2)nc1)C1CC1 | -1% (inactive)
CCn1c(C2CCN(C(=O)Nc3ccc(Br)c(C)c3)C2)nc2cccnc21 (stereo not drawn) | 25.2% (inactive)
COc1ccc(N2C(=O)NC3CC2(C)Oc2ccccc23)cc1Cl (stereo not drawn) | -0.83% (inactive)
CC(C)n1cnc2cc(CNC(=O)c3ccccn3)ccc21 | 14% (inactive)
Cc1c(N=C2C=C(C(C)C)C(=O)C(C(C)C)=C2)c(=O)n(-c2ccccc2)n1C | 8% (inactive)
O=S1(=O)c2ccc(Br)cc2OC[C@@H](Cc2ccccc2)N1Cc1cn(Cc2ccco2)nn1 | 5.1% (inactive)
CCOc1ccc(-c2cc(C(=O)NCc3ccccn3)c3ccccc3n2)cc1 | -9.8% (inactive) and 70% (active)
Cc1ccc2[nH]cc(CCN3CC(C(=O)Nc4ccc(Br)cc4)CC3=O)c2c1 (stereo not drawn) | 53.5% (active)
O=C1CSC(c2ccc(F)cc2)N1c1ccc(Br)cc1 (stereo not drawn) | -18% (inactive)
O=C1c2ccccc2C(=O)c2c(NC3CCCCC3)cccc21 | 73% (active)

Structure (SMILES) | inhibition
Cc1ccccc1NS(=O)(=O)c1cc(Br)cc2c1N(C(=O)C1CC1)CC2 | 2% (inactive)
O=C(Nc1ccc(F)cc1)c1cc(S(=O)(=O)NCc2ccc(F)cc2)ccc1F | -3% (inactive)
Cc1ccc(C(=O)N2CCC(n3cnnc3-c3ccccc3)C2)cn1 (stereo not drawn) | -1.7% (inactive)
CC1(C)Cc2ccccc2-c2nc(NCCO)n(Cc3ccccc3)c(=O)c21 | 15% (inactive)
COc1cc(/C=C2/C(=O)N(c3ccc(Cl)c(Cl)c3)N=C2C)ccc1O | 79% (active)
COc1ccc(-n2nc3c(c2NC(=O)c2cccc(OC)c2OC)CS(=O)C3)cc1 (stereo not drawn) | 5% (inactive)
CCc1ccccc1NC(=O)NCCNc1cc(-n2nc(C)cc2C)nc(C)n1 | -5.7% (inactive)
CNC(=O)N1CCCC(c2cccc(C(=O)NCc3ccccc3C(F)(F)F)c2)C1 (stereo not drawn) | -2.02% (inactive)
CCCCC(=O)Nc1c2c(nn1-c1ccc([N+](=O)[O-])cc1)CS(=O)(=O)C2 | -1% (inactive)
CCCCN1C[C@H](c2ccc(Br)cc2)[C@@H](CC(=O)Nc2ccc(Br)cc2)C1=O | 96.5% (active)
O=S1(=O)c2cccc3cccc(c23)N1Cc1cccc(F)c1 | -24.4% (inactive)
O=S(=O)(c1ccccc1)c1cccs1 | -6.17% (inactive)
COc1cc(NC(=O)C2CN(C(=O)c3ccncc3)CC23CCCCC3)cc(OC)c1 (stereo not drawn) | 87.6% (active)
O=C(C1c2ccccc2Oc2ccccc21)N1CCN(c2ccc([N+](=O)[O-])cc2)CC1 | -2.2% (inactive)
COc1cc(-c2ccc(O)c(O)c2)cc(=O)c2c(C)oc(C)c12 | 49% (inactive)
CCC(c1ccccc1)c1nc(-c2ccc3nnn(C)c3c2)no1 (stereo not drawn) | -20.7% (inactive)
CCc1onc(C)c1C1CCCN1Cc1cc(Br)ccc1F (stereo not drawn) | -71.3% (inactive)
CC(C)n1c(COc2ccccc2)nc2ccccc21 | -16% (inactive)
COc1ccc(-c2c(C)c3ccc(OCCN4CCCCC4)cc3oc2=O)cc1OC | -2.1% (inactive)
COc1ccccc1CCC(=O)N1CCCn2nc(-c3cccc(C)c3)cc2C1 | 68.3% (active)
COc1cccc(CC(=O)N2CCCC2c2cccc(F)c2)c1 (stereo not drawn) | 15% (inactive)
